In the OligoGym collection:

target: CNGB1; test: pooled miR-30 sensor sort-seq; sequence = guide strand; settings: shRNA
Also: reference of the scale not given here.

| Sequence | sensor-assay potency score (higher = more potent) |
| --- | --- |
| TTTGAACTTGCAGCAGAGCATG | -1.2 |
| TAGTAGGTCTGTCCGGCGGTGG | -0.909 |
| TAGGACATACATCAGGTTGGTC | 0.2 |
| TAGGTAATCCATCAGCAGCCAG | -1.07 |
| TTGAACTTGCAGCAGAGCATGT | -0.734 |
| TTGTCCGTAATGATGTCCCCGC | -0.775 |
| TTCTCTTCTTCATAAGCTGGAA | -0.514 |
| TTCACCGTGCTGTCCATGCAGC | -0.762 |
| TTTCTCCAAACACAGATCCAGC | -1.37 |

target: CNN2; test: as above; settings: shRNA

| Sequence | sensor-assay potency score (higher = more potent) |
| --- | --- |
| TCATATTTGGACAGGAGCCGGT | -0.85 |
| TAGCTTGTTCATGAGTGTGCAT | -0.436 |
| TTCTTTTGTGAATACTTCCTGA | -0.256 |
| TTGATGAAGTTGGACAGGTTTT | -0.865 |
| TGGCTGGCACACTTGTTCGTGC | -1.46 |
| TTGGGGTCATATATCTGCCGGC | -0.73 |
| TAGCTGGTGCCAGTTCTGCATG | -1.58 |
| AATACTTCCTGAAACTTGCGGG | 0.259 |
| TTGGACAGGAGCCGGTTCTTGA | -0.733 |
| TTGGTATCATAGATGTGCCGCC | -0.285 |
| ATGAGTGTGCATAAGATAGTTC | -0.603 |
| TTGTCGGTTCCCAGCTTGGTAT | -1.75 |
| TCTGTTGGTCTGAAGGTCCTAG | 0.303 |
| TCATAGAGATGCCTTCTCGTGC | -0.57 |
| TAGAGATGCCTTCTCGTGCCGT | -0.0875 |
| TGTCACACTTGTCGGTTCCCAG | -0.793 |
| TGTAGCTTGTTCATGAGTGTGC | 0.544 |
| TTGACTGGCAGCACTGAACGGG | -0.107 |
| TAAGATAGTTCCATCCTTCAGG | -0.219 |
| TTGGACAGGTTTTCTAGCTGGT | 0.325 |
| TAGCACTCTCTCCACTGTCCTT | -0.91 |
| TTGCGTTTGGTCCACAGTCGTA | -1.13 |
| TATTTCACATTATCTCACGGAG | -0.296 |
| TTTCTTTTGTGAATACTTCCTG | 0.659 |

target: CNOT1; test: as above; settings: shRNA

| Sequence | sensor-assay potency score (higher = more potent) |
| --- | --- |
| TTTTGTGTCATATTTGACTGTG | 0.162 |
| TTGAAATCCAGGATGGTCCAGT | 0.513 |
| TAGGTGAAGATCATACTGCTGC | 0.544 |
| TATCTCTTTACTAAAGTGCTGG | -0.169 |
| TATTCTTCAAACAAGTTCCTTA | 0.402 |
| TTCCTTTAGCTCTTCAACCTTT | -0.326 |
| TAACTTTAAGTCATGCTCCTGA | 0.328 |
